Source: PubChem BioAssay (NCI)
This is part of a sample that, as a whole, favours compounds with a hit. Of some 83,000 tested, about 20% had one in any assay.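 Assay: single dose, 48 h. Readout: percent growth (0 = no net growth; negative = cell death). Active: <10.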 Active and inactive are the calls of the source.

System: SF-539 CNS
Assay: NCI-60 one-dose screen, 48 h (100 = growth as untreated, 0 = no growth, -100 = all killed)
Conditions: 10 µM unless noted

Question: For `N#C/C(=C\c1ccc(Br)cc1)n1nnc2cccc(F)c21`, which growth is on record?
Answer: 1.06% (active)

Question: How did the growth turn out when `COc1cc2oc(-c3cccc(C(=O)Nc4ccc(Cl)cc4)c3)cc(=O)c2c(OC)c1OC` was run?
Answer: 35.2% (inactive)

Question: `CS(=O)(=O)c1ccc(-c2cc(-c3nnc(SCC(=O)Nc4ccc(C(=O)/C=C/c5ccc(Cl)cc5)cc4)n3-c3ccccc3)c3ccccc3n2)cc1` was tested. Which growth did it give?
Answer: 87.5% (inactive)

Question: `COc1ccccc1OCC(=O)N1CCCCCC1` was tested. Which growth did it give?
Answer: 104% (inactive)

Question: With `NC(=O)c1cccc(-n2ccc3cc(NC(=O)Nc4cc(C(F)(F)F)cc(C(F)(F)F)c4)ccc32)n1` as the compound, how does the growth read?
Answer: 52.2% (inactive)

Question: With `COc1cc2nc(-c3ccc(C(F)(F)F)cc3)cc(OCCCN3CCCCC3)c2cc1OC` as the compound, how does the growth read?
Answer: 46.1% (inactive)

Question: For `COc1ccc2c(Nc3ccc(NS(C)(=O)=O)cc3)c3ccccc3nc2c1`, which growth is on record?
Answer: -0.512% (active)

Question: With `C=CCn1c(SCC(=O)Nc2ccc(C(=O)/C=C/c3cc(OC)c(OC)c(OC)c3)cc2)nnc1-c1cc(-c2ccc(S(C)(=O)=O)cc2)nc2ccccc12` as the compound, how does the growth read?
Answer: 86% (inactive)

Question: Which growth does the source give for `CN(C)c1ccc(-c2c(C#N)c(N)n3nc(N)c(C#N)c3c2C#N)cc1` here?
Answer: 78.2% (inactive)

Question: How did the growth turn out when `CCCCCN1C=C/C(=C\C(=O)N(C)c2cccc3ccccc23)c2ccccc21` was run?
Answer: 105% (inactive)

Question: For `CCCCCOc1ccc(/C=N/Nc2cc(C)nc3ccc(Br)cc23)cc1`, which growth is on record?
Answer: -83.7% (active)

Question: How did the growth turn out when `COc1cccc(C(Cc2ccccc2)Nc2ccccc2)c1OC` (stereo unspecified) was run?
Answer: 104% (inactive)

Question: For `Cc1ccc(Nc2cc(=S)nc(N)[nH]2)cc1C`, which growth is on record?
Answer: 96.4% (inactive)

Question: With `O=S(=O)(O)c1cc(O)c2c(N=Nc3ccc(Nc4ccccc4)c4c(S(=O)(=O)O)cccc34)cc(S(=O)(=O)O)cc2c1` as the compound, how does the growth read?
Answer: 96.2% (inactive)

Question: Which growth does the source give for `COc1cc2c(cc1[N+](=O)[O-])-c1ccc([N+](=O)[O-])cc1/C2=N\O` here?
Answer: 84.9% (inactive)

Question: Which growth does the source give for `CS(=O)(=O)OCCN(CCOS(C)(=O)=O)c1ccc(/C=N/Nc2ccc([N+](=O)[O-])cc2[N+](=O)[O-])cc1` here?
Answer: 80.5% (inactive)

Question: For `COc1cc2c(cc1[N+](=O)[O-])-c1ccc([N+](=O)[O-])cc1/C2=N/NC(N)=S`, which growth is on record?
Answer: 73% (inactive)

Question: `CN(C)C(C(N)=O)c1ccc(Cl)cc1` (stereo unspecified) was tested. Which growth did it give?
Answer: 99.5% (inactive)

Question: `CC(C)(C)OC(=O)N1CCN(c2ccc(N)cc2)C(=O)C1` was tested. Which growth did it give?
Answer: 107% (inactive)

Question: How did the growth turn out when `CC(=O)OCC(=O)C1(O)C(C)CC2C3C=C(C)C4=Cc5c(cnn5-c5ccccc5)CC4(C)C3C(O)CC21C` (stereo unspecified) was run?
Answer: -21.3% (active)

Question: Which growth does the source give for `Cc1ccc(C2C3CC4CCCCC4N3[C@@]3(C(=O)Nc4cc(Cl)ccc43)C2C(=O)c2nc3ccccc3[nH]2)cc1` (stereo partly specified) here?
Answer: 50.3% (inactive)

Question: Which growth does the source give for `COc1ccc(-n2cc(-c3cc(OC)c(OC)c(OC)c3)n(C(C)=O)c2=O)cc1` here?
Answer: 90.2% (inactive)

Question: With `C=C(C)[C@@H]1CC[C@]2(C(=O)N3CCN(C)CC3)CC[C@]3(C)[C@H](CC[C@@H]4[C@@]5(C)CCC(=O)C(C)(C)[C@@H]5CC[C@]43C)[C@@H]12` as the compound, how does the growth read?
Answer: 73.9% (inactive)

Question: With `NC(=S)N/N=C(/c1ccccc1)c1ccccc1N` as the compound, how does the growth read?
Answer: 99.6% (inactive)

Question: `COc1ccc(C(=O)c2cc(C)c(OC)c(C)c2)c(OC)c1N(C(=O)C(Cl)Cl)C(=O)C(Cl)Cl` was tested. Which growth did it give?
Answer: -16% (active)

Question: `c1ccc(-c2nn(-c3ccccc3)[n+](-c3ccccc3-c3ccccc3)n2)cc1` was tested. Which growth did it give?
Answer: 22.9% (inactive)

Question: Which growth does the source give for `COc1ccc2c(c1)OC13Oc4cc(OC)ccc4C=C1CCCC3=C2` here?
Answer: 84.5% (inactive)

Question: How did the growth turn out when `CC(O)(CO)c1ccccc1` (stereo unspecified) was run?
Answer: 92.4% (inactive)

Question: `O=C(Nc1nc(-c2ccccc2Cl)cs1)c1cc(-c2ccccc2)nc2ccc(Cl)cc12` was tested. Which growth did it give?
Answer: -7.04% (active)

Question: How did the growth turn out when `COC(=O)N[C@H]1CCc2cc(OC)c(OC)c(OC)c2-c2ccc(SC)c(=O)cc21` was run?
Answer: -27.6% (active)

Question: `CCCCCCN(C)Cc1ccc(OCCOc2ccc(CN(C)CCCCCC)cc2)cc1` was tested. Which growth did it give?
Answer: 13.5% (inactive)

Question: `CCOC(=O)N1CCc2c(sc3nc4nc[nH]n4c(=O)c23)C1` was tested. Which growth did it give?
Answer: 94.6% (inactive)

Question: How did the growth turn out when `CCOC(=O)c1c(C)nc2c(c1N)C(=O)C(=O)N2Cc1ccc(C(F)(F)F)cc1` was run?
Answer: 52.6% (inactive)

Question: For `CC(=O)c1cccc(NS(=O)(=O)c2cccc(C(=O)Nc3ccc(Br)cc3)c2)c1`, which growth is on record?
Answer: 65.3% [25 µM] (inactive)

Question: Which growth does the source give for `COc1ccccc1C(C[N+](=O)[O-])c1c(-c2ccccc2)[nH]c2cc(C)ccc12` (stereo unspecified) here?
Answer: 84.2% (inactive)

Question: `CC(C)Cc1ccc(C(C)C(=O)NCc2c[nH]c3ccc(Cl)cc23)cc1` (stereo unspecified) was tested. Which growth did it give?
Answer: 100% (inactive)

Question: For `CCCC1C(C(=O)OCC)=C(N)Oc2cc(O)ccc21` (stereo unspecified), which growth is on record?
Answer: 93.8% (inactive)

Question: For `Cc1ccc(C(=O)Nc2ccccc2C(=O)N/N=C(\c2ccccc2)c2ccccn2)cc1`, which growth is on record?
Answer: 8.97% (active)

System: UACC-257 melanoma
Assay: as above
Conditions: 10 µM unless noted

Question: How did the growth turn out when `N#C/C(=C\c1ccc(Br)cc1)n1nnc2cccc(F)c21` was run?
Answer: 37.3% (inactive)

Question: How did the growth turn out when `COc1cc2oc(-c3cccc(C(=O)Nc4ccc(Cl)cc4)c3)cc(=O)c2c(OC)c1OC` was run?
Answer: -7.18% (active)

Question: `CS(=O)(=O)c1ccc(-c2cc(-c3nnc(SCC(=O)Nc4ccc(C(=O)/C=C/c5ccc(Cl)cc5)cc4)n3-c3ccccc3)c3ccccc3n2)cc1` was tested. Which growth did it give?
Answer: 107% (inactive)

Question: How did the growth turn out when `COc1ccccc1OCC(=O)N1CCCCCC1` was run?
Answer: 93.3% (inactive)

Question: With `NC(=O)c1cccc(-n2ccc3cc(NC(=O)Nc4cc(C(F)(F)F)cc(C(F)(F)F)c4)ccc32)n1` as the compound, how does the growth read?
Answer: 72.2% (inactive)

Question: With `COc1cc2nc(-c3ccc(C(F)(F)F)cc3)cc(OCCCN3CCCCC3)c2cc1OC` as the compound, how does the growth read?
Answer: 10.1% (inactive)

Question: With `COc1ccc2c(Nc3ccc(NS(C)(=O)=O)cc3)c3ccccc3nc2c1` as the compound, how does the growth read?
Answer: -78% (active)

Question: For `C=CCn1c(SCC(=O)Nc2ccc(C(=O)/C=C/c3cc(OC)c(OC)c(OC)c3)cc2)nnc1-c1cc(-c2ccc(S(C)(=O)=O)cc2)nc2ccccc12`, which growth is on record?
Answer: 102% (inactive)

Question: With `CN(C)c1ccc(-c2c(C#N)c(N)n3nc(N)c(C#N)c3c2C#N)cc1` as the compound, how does the growth read?
Answer: 113% (inactive)

Question: For `CCCCCN1C=C/C(=C\C(=O)N(C)c2cccc3ccccc23)c2ccccc21`, which growth is on record?
Answer: 106% (inactive)

Question: With `CCCCCOc1ccc(/C=N/Nc2cc(C)nc3ccc(Br)cc23)cc1` as the compound, how does the growth read?
Answer: 102% (inactive)

Question: How did the growth turn out when `COc1cccc(C(Cc2ccccc2)Nc2ccccc2)c1OC` (stereo unspecified) was run?
Answer: 91% (inactive)

Question: Which growth does the source give for `Cc1ccc(Nc2cc(=S)nc(N)[nH]2)cc1C` here?
Answer: 103% (inactive)

Question: With `O=S(=O)(O)c1cc(O)c2c(N=Nc3ccc(Nc4ccccc4)c4c(S(=O)(=O)O)cccc34)cc(S(=O)(=O)O)cc2c1` as the compound, how does the growth read?
Answer: 95.6% (inactive)

Question: With `COc1cc2c(cc1[N+](=O)[O-])-c1ccc([N+](=O)[O-])cc1/C2=N\O` as the compound, how does the growth read?
Answer: 97.9% (inactive)

Question: For `CS(=O)(=O)OCCN(CCOS(C)(=O)=O)c1ccc(/C=N/Nc2ccc([N+](=O)[O-])cc2[N+](=O)[O-])cc1`, which growth is on record?
Answer: 96.9% (inactive)

Question: How did the growth turn out when `COc1cc2c(cc1[N+](=O)[O-])-c1ccc([N+](=O)[O-])cc1/C2=N/NC(N)=S` was run?
Answer: 75.5% (inactive)

Question: With `CN(C)C(C(N)=O)c1ccc(Cl)cc1` (stereo unspecified) as the compound, how does the growth read?
Answer: 95.5% (inactive)

Question: `CC(C)(C)OC(=O)N1CCN(c2ccc(N)cc2)C(=O)C1` was tested. Which growth did it give?
Answer: 107% (inactive)

Question: Which growth does the source give for `CC(=O)OCC(=O)C1(O)C(C)CC2C3C=C(C)C4=Cc5c(cnn5-c5ccccc5)CC4(C)C3C(O)CC21C` (stereo unspecified) here?
Answer: 52.3% (inactive)

Question: How did the growth turn out when `Cc1ccc(C2C3CC4CCCCC4N3[C@@]3(C(=O)Nc4cc(Cl)ccc43)C2C(=O)c2nc3ccccc3[nH]2)cc1` (stereo partly specified) was run?
Answer: 35.1% (inactive)

Question: `COc1ccc(-n2cc(-c3cc(OC)c(OC)c(OC)c3)n(C(C)=O)c2=O)cc1` was tested. Which growth did it give?
Answer: 90.3% (inactive)

Question: For `C=C(C)[C@@H]1CC[C@]2(C(=O)N3CCN(C)CC3)CC[C@]3(C)[C@H](CC[C@@H]4[C@@]5(C)CCC(=O)C(C)(C)[C@@H]5CC[C@]43C)[C@@H]12`, which growth is on record?
Answer: 101% (inactive)

Question: Which growth does the source give for `NC(=S)N/N=C(/c1ccccc1)c1ccccc1N` here?
Answer: 54% (inactive)

Question: How did the growth turn out when `COc1ccc(C(=O)c2cc(C)c(OC)c(C)c2)c(OC)c1N(C(=O)C(Cl)Cl)C(=O)C(Cl)Cl` was run?
Answer: 48.3% (inactive)

Question: `c1ccc(-c2nn(-c3ccccc3)[n+](-c3ccccc3-c3ccccc3)n2)cc1` was tested. Which growth did it give?
Answer: 9.82% (active)

Question: For `COc1ccc2c(c1)OC13Oc4cc(OC)ccc4C=C1CCCC3=C2`, which growth is on record?
Answer: 52.5% (inactive)

Question: Which growth does the source give for `CC(O)(CO)c1ccccc1` (stereo unspecified) here?
Answer: 93.9% (inactive)

Question: `O=C(Nc1nc(-c2ccccc2Cl)cs1)c1cc(-c2ccccc2)nc2ccc(Cl)cc12` was tested. Which growth did it give?
Answer: 84.6% (inactive)

Question: For `COC(=O)N[C@H]1CCc2cc(OC)c(OC)c(OC)c2-c2ccc(SC)c(=O)cc21`, which growth is on record?
Answer: 59.4% (inactive)

Question: With `CCCCCCN(C)Cc1ccc(OCCOc2ccc(CN(C)CCCCCC)cc2)cc1` as the compound, how does the growth read?
Answer: -52.5% (active)

Question: Which growth does the source give for `CCOC(=O)N1CCc2c(sc3nc4nc[nH]n4c(=O)c23)C1` here?
Answer: 109% (inactive)

Question: `CCOC(=O)c1c(C)nc2c(c1N)C(=O)C(=O)N2Cc1ccc(C(F)(F)F)cc1` was tested. Which growth did it give?
Answer: 74.2% (inactive)

Question: How did the growth turn out when `CC(=O)c1cccc(NS(=O)(=O)c2cccc(C(=O)Nc3ccc(Br)cc3)c2)c1` was run?
Answer: 36.4% [25 µM] (inactive)

Question: For `COc1ccccc1C(C[N+](=O)[O-])c1c(-c2ccccc2)[nH]c2cc(C)ccc12` (stereo unspecified), which growth is on record?
Answer: 83% (inactive)

Question: How did the growth turn out when `CC(C)Cc1ccc(C(C)C(=O)NCc2c[nH]c3ccc(Cl)cc23)cc1` (stereo unspecified) was run?
Answer: 99.4% (inactive)

Question: Which growth does the source give for `CCCC1C(C(=O)OCC)=C(N)Oc2cc(O)ccc21` (stereo unspecified) here?
Answer: 104% (inactive)

Question: How did the growth turn out when `Cc1ccc(C(=O)Nc2ccccc2C(=O)N/N=C(\c2ccccc2)c2ccccn2)cc1` was run?
Answer: 8.34% (active)
